PubChem BioAssay (NCATS)
Results filed as inconclusive are left out. The list shows a part of the results. Calls of active or inactive are those of the source. Unless noted, calls follow the shape of the dose curve; as a rule, active = well fitted curve in the direction sought with a large enough effect; inconclusive = small, poorly fitted or top-dose-only effect, or another doubt; inactive = no such curve, though single readings can be large; an effect the other way counts as inactive or inconclusive.

Assays:
[1] = target: Tumor susceptibility gene 101 protein (Homo sapiens) (UniProt Q99816); experiment: qHTS Assay for Iinhibitors of HIV-1 Budding by Blocking the Interaction of PTAP/TSG101: Hit Validation (AID 651600); also: nearly all actives have a fitted effect of over 70% in size; also: potency is read from the fitted curve at half-maximal effect; as to activity change, negative = inhibition: % is scaled to controls: 0 for no effect and ±100 for the full control effect
Chain of Tumor susceptibility gene 101 protein (Homo sapiens) (Q99816 whole entry, looked up, the tested form may be a part): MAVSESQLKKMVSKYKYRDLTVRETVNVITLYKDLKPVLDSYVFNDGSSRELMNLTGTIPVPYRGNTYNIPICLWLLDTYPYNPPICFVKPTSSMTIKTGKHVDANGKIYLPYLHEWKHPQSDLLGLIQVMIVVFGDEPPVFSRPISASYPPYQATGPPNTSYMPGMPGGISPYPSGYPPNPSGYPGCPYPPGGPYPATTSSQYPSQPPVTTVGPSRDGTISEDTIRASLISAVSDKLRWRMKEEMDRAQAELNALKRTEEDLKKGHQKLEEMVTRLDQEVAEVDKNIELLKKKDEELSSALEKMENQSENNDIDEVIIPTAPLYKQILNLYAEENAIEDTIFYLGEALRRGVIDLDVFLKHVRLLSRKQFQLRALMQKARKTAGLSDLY
Outline: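 Fluorescence polarization binding assay: Tsg101 binding domain (10 uM final) pre-dispensed with compounds, then FITC-labeled PTAP-motif peptide (50 nM final) added; 20 min at r.t. in HEPES pH 7.5 buffer with NaCl, Tween 20, EDTA, TCEP.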

[2] = target: Rap guanine nucleotide exchange factor 3 (Homo sapiens) (UniProt O95398); experiment: Confirmatory qHTS for agonist of cAMP-regulated guanine nucleotide exchange factor 3 (EPAC1) (AID 1645881);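 also: EPAC1 catalysed release of BODIPY-GDP from Rap1B seen as fluorescence loss; 100% = effect of cAMP agonist control; nearly all actives have a fitted effect of over 75% in size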
Chain of Rap guanine nucleotide exchange factor 3 (Homo sapiens) (O95398 whole entry, looked up): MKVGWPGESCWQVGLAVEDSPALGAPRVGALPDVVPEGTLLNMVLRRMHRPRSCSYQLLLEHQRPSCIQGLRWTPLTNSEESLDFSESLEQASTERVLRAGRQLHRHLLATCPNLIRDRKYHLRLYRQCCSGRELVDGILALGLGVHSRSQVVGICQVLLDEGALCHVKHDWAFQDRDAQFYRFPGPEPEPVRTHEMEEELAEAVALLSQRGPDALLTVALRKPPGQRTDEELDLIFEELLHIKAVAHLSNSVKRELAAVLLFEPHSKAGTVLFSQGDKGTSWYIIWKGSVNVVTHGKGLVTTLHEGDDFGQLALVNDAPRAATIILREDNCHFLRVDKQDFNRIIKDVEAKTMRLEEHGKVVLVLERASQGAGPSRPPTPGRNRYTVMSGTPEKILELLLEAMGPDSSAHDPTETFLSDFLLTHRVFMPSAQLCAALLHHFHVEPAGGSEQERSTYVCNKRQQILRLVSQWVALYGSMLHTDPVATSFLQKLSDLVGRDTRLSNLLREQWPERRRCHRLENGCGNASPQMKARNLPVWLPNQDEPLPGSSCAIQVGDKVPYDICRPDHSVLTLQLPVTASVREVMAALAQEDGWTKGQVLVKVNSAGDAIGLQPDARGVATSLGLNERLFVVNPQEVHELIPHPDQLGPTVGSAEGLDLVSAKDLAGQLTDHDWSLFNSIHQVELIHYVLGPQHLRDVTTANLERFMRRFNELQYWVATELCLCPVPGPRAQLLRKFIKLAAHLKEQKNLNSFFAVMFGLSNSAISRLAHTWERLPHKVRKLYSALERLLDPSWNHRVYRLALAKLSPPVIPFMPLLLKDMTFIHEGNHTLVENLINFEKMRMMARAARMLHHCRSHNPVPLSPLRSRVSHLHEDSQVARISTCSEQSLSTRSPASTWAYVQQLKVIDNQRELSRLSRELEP

[3] = target: Rap guanine nucleotide exchange factor 4 (Homo sapiens) (UniProt Q8WZA2); experiment: Confirmatory qHTS for agonist of cAMP-regulated guanine nucleotide exchange factor 4 (EPAC2) (AID 1645884);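 also: nucleotide exchange releases bodipy-GDP from Rap1 and this lowers its fluorescence; % is scaled to controls: 0 for no effect and ±100 for the full control effect; nearly all actives have a fitted effect of over 65% in size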
Chain of Rap guanine nucleotide exchange factor 4 (Homo sapiens) (Q8WZA2 whole entry, looked up): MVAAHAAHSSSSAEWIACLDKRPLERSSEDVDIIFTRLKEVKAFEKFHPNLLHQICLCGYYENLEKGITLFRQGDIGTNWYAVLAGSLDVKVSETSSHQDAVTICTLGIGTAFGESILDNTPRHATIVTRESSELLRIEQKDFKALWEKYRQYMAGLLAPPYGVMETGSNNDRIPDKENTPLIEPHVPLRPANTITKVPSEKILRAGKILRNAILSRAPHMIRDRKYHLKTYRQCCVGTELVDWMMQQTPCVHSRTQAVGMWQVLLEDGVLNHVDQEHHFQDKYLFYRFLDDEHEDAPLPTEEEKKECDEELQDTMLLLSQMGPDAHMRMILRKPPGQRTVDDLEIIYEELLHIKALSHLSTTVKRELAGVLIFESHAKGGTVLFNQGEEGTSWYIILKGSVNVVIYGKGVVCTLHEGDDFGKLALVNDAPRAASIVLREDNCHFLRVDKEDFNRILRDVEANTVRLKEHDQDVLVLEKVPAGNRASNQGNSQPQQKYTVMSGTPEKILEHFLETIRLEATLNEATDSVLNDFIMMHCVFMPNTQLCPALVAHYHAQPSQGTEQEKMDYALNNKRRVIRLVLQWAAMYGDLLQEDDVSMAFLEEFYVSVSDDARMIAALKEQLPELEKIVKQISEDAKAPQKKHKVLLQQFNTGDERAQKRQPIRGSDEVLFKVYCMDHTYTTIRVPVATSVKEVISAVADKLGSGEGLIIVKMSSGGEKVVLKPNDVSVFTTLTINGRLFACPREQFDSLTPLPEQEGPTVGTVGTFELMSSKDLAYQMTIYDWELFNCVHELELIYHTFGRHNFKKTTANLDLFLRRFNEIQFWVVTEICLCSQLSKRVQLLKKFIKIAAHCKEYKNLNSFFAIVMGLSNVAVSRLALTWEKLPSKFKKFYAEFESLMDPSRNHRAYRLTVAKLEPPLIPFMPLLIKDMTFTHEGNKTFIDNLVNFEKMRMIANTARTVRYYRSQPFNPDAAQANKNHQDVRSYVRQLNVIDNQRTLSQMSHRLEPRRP

[4] = target: Rap guanine nucleotide exchange factor 4 (Homo sapiens) (UniProt Q8WZA2); experiment: Confirmatory qHTS for antagonist of cAMP-regulated guanine nucleotide exchange factor 4 (EPAC2) (AID 1645885); also: nearly all actives have a fitted effect of over 25% in size; also: potency is read from the fitted curve at half-maximal effect
[5] = target: Rap guanine nucleotide exchange factor 3 (Homo sapiens) (UniProt O95398); experiment: Counterscreen qHTS for antagonist of cAMP-regulated guanine nucleotide exchange factor 3 (EPAC1) (AID 1645888);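 also: fluorescence loss as bound BODIPY-GDP is released from Rap1B; % of control where 0% means no effect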
Outline: (§1)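 Rap1B–BODIPY-GDP (250 nM) with 50 uM GDP; compounds pin-transferred to 9.74 nM–152 uM final (activator) or from 7.32 nM upwards (inhibitor). Fluorescence Ex/Em 480/540 nm read at 5 and 30 min, then after adding cAMP or buffer, at room temperature.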

[6] = target: Rap guanine nucleotide exchange factor 3 (Homo sapiens) (UniProt O95398); experiment: Counterscreen qHTS for agonist of cAMP-regulated guanine nucleotide exchange factor 3 (EPAC1) (AID 1645889); also: nearly all actives have a fitted effect of over 40% in size; also: potency is read from the fitted curve at half-maximal effect; as to activation: % of control where 0% means no effect
Outline: as §1

[7] = AP1 Signaling Pathway (AID 357; active = well fitted curve in either direction with a large enough effect, not every such curve was filed as active;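 also: ME-180 reporter cells stimulated with EGF at its EC50 level; % is scaled to controls: 0 for no effect and ±100 for the full control effect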); details: ME-180 AP-1-bla reporter, EGF-induced, beta-lactamase ratio, 5 h; at 7.69 µM (top of the series) unless noted
Outline: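 Modulation of EGF-driven AP-1 transcription was assessed with a beta-lactamase reporter in ME-180 cells. Compound and EC50 EGF were co-incubated 5 hours at 37 °C before 2.5-hour CCF4 loading at room temperature and dual-emission reading.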

[8] = NFAT Signaling Pathway (AID 444; active = well fitted curve in either direction with a large enough effect, not every such curve was filed as active;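 also: carbachol stimulus at about its EC50 of 1 µM final; % is scaled to controls: 0 for no effect and ±100 for the full control effect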); details: Jurkat NFAT-bla M1, carbachol, beta-lactamase ratio, 5 h; at 7.69 µM (top of the series) unless noted
Outline: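 Jurkat cells with NFAT-driven β-lactamase reporter and co-expressed M1 receptor, stimulated with carbachol (final 1 uM, ~EC50), compound titration, 5 h at 37 °C. CCF4 loaded 1 h at RT; 460/530 nm ratio gave %activity and AC50.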

[9] = Stat Signaling Pathway (AID 446; active = well fitted curve in either direction with a large enough effect, not every such curve was filed as active;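 also: ME-180 cervical cancer cells given 40 pM IL-6 alongside compound; SIE-controlled beta-lactamase reporter measured as 460/530 nm FRET emission ratio; % is scaled to controls: 0 for no effect and ±100 for the full control effect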)
Outline: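 ME-180 cells carrying a SIE-driven beta-lactamase reporter are stimulated with 40 pM IL-6 for 5 h at 37C in the presence of compound. The 460/530 nm FRET substrate ratio is read after 2.5 h at RT. Data are normalised to 300 pM IL-6 and to 125 nM JAK inhibitor controls.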

[10] = target: Glucocorticoid receptor (Homo sapiens) (UniProt P04150); experiment: GR-GFP Redistribution (AID 450;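 active = compounds whose dose series gives a full or clear partial fitted curve of increased nuclear translocation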; also: potency is read from the fitted curve at half-maximal effect); details: U2OS GR-GFP nuclear translocation, laser cytometry, 2 h
Chain of Glucocorticoid receptor (Homo sapiens) (P04150 whole entry, looked up): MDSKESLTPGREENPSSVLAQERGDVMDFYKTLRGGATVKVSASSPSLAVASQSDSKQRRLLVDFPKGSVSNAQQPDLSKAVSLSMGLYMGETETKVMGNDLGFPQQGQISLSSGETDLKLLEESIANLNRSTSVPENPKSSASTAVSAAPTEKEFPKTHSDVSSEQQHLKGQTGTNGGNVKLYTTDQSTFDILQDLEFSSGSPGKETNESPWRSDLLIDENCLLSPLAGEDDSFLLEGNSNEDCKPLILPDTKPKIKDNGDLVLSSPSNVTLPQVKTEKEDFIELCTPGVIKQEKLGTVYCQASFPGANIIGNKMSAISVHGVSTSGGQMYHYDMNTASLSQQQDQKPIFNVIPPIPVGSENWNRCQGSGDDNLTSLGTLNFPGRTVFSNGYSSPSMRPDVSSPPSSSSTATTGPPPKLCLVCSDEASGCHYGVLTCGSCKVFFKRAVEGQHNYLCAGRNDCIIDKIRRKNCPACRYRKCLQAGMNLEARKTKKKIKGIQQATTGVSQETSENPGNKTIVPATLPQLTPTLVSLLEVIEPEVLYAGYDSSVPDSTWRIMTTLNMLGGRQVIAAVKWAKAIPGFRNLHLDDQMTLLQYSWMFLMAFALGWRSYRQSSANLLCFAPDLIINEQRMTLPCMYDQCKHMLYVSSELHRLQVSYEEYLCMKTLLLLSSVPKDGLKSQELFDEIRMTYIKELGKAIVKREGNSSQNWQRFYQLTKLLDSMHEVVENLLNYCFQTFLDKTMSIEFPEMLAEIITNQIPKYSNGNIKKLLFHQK

[11] = target: Lethal(3)malignant brain tumor-like protein 1 (Homo sapiens) (UniProt Q9Y468); experiment: qHTS Assay for the Inhibitors of L3MBTL1: Hit Validation (AID 540279); details: L3MBTL1 methyl-lysine binding inhibition, biochemical qHTS; also: potency is read from the fitted curve at half-maximal effect; nearly all actives have a fitted effect of over 70% in size
Chain of Lethal(3)malignant brain tumor-like protein 1 (Homo sapiens) (Q9Y468 whole entry, looked up): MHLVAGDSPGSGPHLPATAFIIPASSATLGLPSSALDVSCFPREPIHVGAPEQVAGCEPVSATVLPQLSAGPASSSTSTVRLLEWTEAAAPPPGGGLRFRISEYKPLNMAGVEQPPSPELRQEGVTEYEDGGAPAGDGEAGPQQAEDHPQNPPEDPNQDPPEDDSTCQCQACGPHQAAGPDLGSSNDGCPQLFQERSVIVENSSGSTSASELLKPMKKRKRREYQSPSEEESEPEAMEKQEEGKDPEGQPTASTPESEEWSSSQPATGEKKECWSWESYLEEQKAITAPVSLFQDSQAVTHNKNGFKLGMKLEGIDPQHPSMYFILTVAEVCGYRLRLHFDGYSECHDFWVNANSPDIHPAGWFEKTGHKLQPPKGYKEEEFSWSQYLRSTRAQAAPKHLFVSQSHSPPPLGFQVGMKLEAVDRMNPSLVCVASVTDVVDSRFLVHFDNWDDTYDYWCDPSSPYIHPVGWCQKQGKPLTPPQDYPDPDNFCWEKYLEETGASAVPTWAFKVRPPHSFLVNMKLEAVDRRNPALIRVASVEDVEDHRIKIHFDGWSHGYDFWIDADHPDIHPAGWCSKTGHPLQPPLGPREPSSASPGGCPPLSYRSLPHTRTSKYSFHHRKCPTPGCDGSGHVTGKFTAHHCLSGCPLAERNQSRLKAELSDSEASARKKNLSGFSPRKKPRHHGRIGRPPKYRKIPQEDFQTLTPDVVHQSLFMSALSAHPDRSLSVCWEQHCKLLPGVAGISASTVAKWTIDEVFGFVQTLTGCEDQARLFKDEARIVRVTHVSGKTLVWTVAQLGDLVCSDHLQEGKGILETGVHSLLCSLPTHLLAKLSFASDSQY
Outline: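 L3MBTL1 (50 nM final) preformed 30 min with biotinylated H3(1-15)K9me1 peptide (75 nM), then compound 30 min at room temperature. Streptavidin donor and nickel chelate acceptor AlphaScreen beads (10 ug/mL each final) added for 30 min before read.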

[12] = qHTS Assay for the Inhibitors of L3MBTL1: Hit Validationin AlphaScreen Counterscreen (AID 602224); also: 0% is about no effect
Outline: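 Bead-bridging control using 1 nM b-His6 linking streptavidin donor and nickel chelate acceptor beads (10 ug/mL each, final). Compound exposure 15 min, then beads, 30 min dark incubation at room temperature before AlphaScreen reading.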

Cc1c2ccccc2nc2c(F)c(NC(C)C)c(F)c(F)c12
inactive: Potency [1] | Potency [2] | Potency [3] | Potency [4] | Potency [5]

Cc1ccc(NC(=O)C2(C)CCN2CCc2ccccc2)cc1 (stereo not given)
inactive: Potency [2] | activation [3] -1.02% [at 17.1 µM, percent relative to cAMP agonist control] | Potency [4] | activity change, negative = inhibition [5] 1.14% [at 30.8 µM] | activation [6] 6.12% [at 30.8 µM]

COCc1nc2ccccc2n1Cc1ccc(C(C)(C)C)cc1
inactive: Potency [2] | Potency [3] | Potency [4] | Potency [6]

Cc1ccc(S(=O)(=O)N2[C@@H](c3ccc(C(C)(C)C)cc3)C(C(=O)O)=CC[C@H]2c2cccs2)cc1
inactive: Potency [2] | Potency [3] | Potency [4] | Potency [6]

CC(=O)N(CCC(c1ccco1)C(C)C)Cc1ccc(Cl)cc1 (stereo not given)
inactive: Potency [2] | Potency [3] | Potency [4] | Potency [6]

O=C(CCl)N1c2ccccc2Oc2ccc3ccccc3c21
active: Potency [6] 35.5 µM
inactive: Potency [1] | Potency [2] | Potency [3] | Potency [4] | Potency [5]

Cc1c2cc(O)c(=O)cc-2oc2cc(O)c(O)cc12
active: Potency [1] 1.83 µM
inactive: Potency [2] | activation [3] -3.29% [at 17.1 µM, percent relative to cAMP agonist control] | Potency [4] | activity change, negative = inhibition [5] -2.73% [at 30.8 µM] | activation [6] 0.526% [at 30.8 µM]

Cc1cccc(N2CC(C(=O)Nc3nnc(SCC(=O)NCC4CCCO4)s3)CC2=O)c1 (stereo not given)
inactive: Potency [2] | Potency [3] | Potency [4] | Potency [6]

CCOC(=O)C1CCCN(c2nc3ccccc3nc2C(C#N)C(=O)OC(C)C)C1 (stereo not given)
inactive: activity change, negative = inhibition [7] -3.2% [at 17.2 µM] | activity change, negative = inhibition [8] -22.1% [at 17.2 µM] | outcome [9] | Potency [10] > 20.6 µM | Potency [2] | activation [3] 6.19% [at 17.1 µM, percent relative to cAMP agonist control] | Potency [4] | activity change, negative = inhibition [5] 0.815% [at 30.8 µM] | activation [6] 36.1% [at 30.8 µM]

O=C1/C(=C/c2ccco2)Oc2c1ccc(O)c2CN1CCCCC1
inactive: Potency [2] | Potency [3] | Potency [5] | Potency [6]
active: Potency [1] 32.6 µM | Potency [4] 84.9 µM

Cc1ccc(Cn2c(C)nc3c(c2=O)c2nc4ccccc4nc2n3Cc2ccco2)cc1
active: Potency [11] 23.8 µM
inactive: outcome [12] | Potency [2] | Potency [3] | Potency [4] | Potency [5] | Potency [6]
